The panel holds about 79,000 compounds, 15% with a hit somewhere; the sample as a whole holds those more often. Active and inactive are the calls of the source. Rule as the data show it: active = growth inhibition above about 70%; inactive = the rest.
Assays:
[1] = NCI Yeast Anticancer Drug Screen. Data for the mlh1 strain (AID 171);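 also: 0% = growth of vehicle-treated control cultures of the same strain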; conditions: S. cerevisiae mlh1 strain growth inhibition, active compounds read high
Outline: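 Vehicle-normalised growth inhibition of a repair- or checkpoint-altered yeast strain following compound treatment.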

[2] = NCI Yeast Anticancer Drug Screen. Data for the mlh1 rad18 strain (AID 175); conditions: S. cerevisiae mlh1 rad18 strain growth inhibition, active compounds read high
Outline: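 Vehicle-treated cultures served as the reference for growth inhibition in a yeast strain carrying DNA damage repair alterations exposed to each compound.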

[3] = NCI Yeast Anticancer Drug Screen. Data for the rad18 strain (AID 177); conditions: S. cerevisiae rad18 mutant growth inhibition, active compounds read high
Outline: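 Test articles were incubated with altered yeast defective in DNA damage repair. Results are given as inhibition of growth versus vehicle.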

[4] = NCI Yeast Anticancer Drug Screen. Data for the rad52 strain (AID 147);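 also: 0% = growth of vehicle-treated control cultures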; conditions: S. cerevisiae rad52 mutant growth inhibition, active compounds read high
Outline: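 Vehicle-treated cultures served as the reference for growth inhibition of compound-exposed yeast bearing a DNA repair mutation.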

[5] = NCI Yeast Anticancer Drug Screen. Data for the wt1 strain (AID 149);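 also: 0% = growth of vehicle-treated wt1 cultures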; conditions: S. cerevisiae wt1 strain (SPY 50644) growth inhibition, active compounds read high
Outline: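 Each compound is tested on wt1 yeast and the loss of growth versus vehicle gives the inhibition value.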

[6] = NCI Yeast Anticancer Drug Screen. Data for the rad50EPP+ strain (AID 151);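 also: 0% = growth of vehicle-treated control cultures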; conditions: S. cerevisiae rad50 mutant strain, active compounds read high
Outline: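 In this screen, rad50EPP+ yeast were exposed to compounds. Growth inhibition was scored against vehicle-treated controls.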

[7] = NCI Yeast Anticancer Drug Screen. Data for the mgt1 strain (AID 153); conditions: S. cerevisiae mgt1 mutant growth inhibition, active compounds read high
Outline: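 mgt1 strain exposed; growth vs vehicle control recorded as inhibition.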

[8] = NCI Yeast Anticancer Drug Screen. Data for the rad50 strain (AID 155);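 also: 0% = growth of vehicle-only cultures of the same strain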; conditions: S. cerevisiae rad50 strain growth inhibition, active compounds read high
Outline: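 Vehicle-treated cultures provide the reference for the growth inhibition reported for compound-exposed, repair-deficient yeast.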

[9] = NCI Yeast Anticancer Drug Screen. Data for the mec2-1 strain (AID 157); conditions: S. cerevisiae mec2-1 strain, active compounds read high
Outline: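 Vehicle-treated cultures served as reference for growth inhibition of compound-exposed mec2-1 yeast.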

[10] = NCI Yeast Anticancer Drug Screen. Data for the sgs1 mgt1 strain (AID 161);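 also: 0% = growth of cultures given vehicle only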; conditions: S. cerevisiae sgs1 mgt1 strain, active compounds read high
Outline: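 Test agents were incubated with a DNA-repair-mutant yeast strain. Growth was then read and compared against vehicle-treated controls.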

[11] = NCI Yeast Anticancer Drug Screen. Data for the CLN2oe strain (AID 163);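 also: 0% = growth of vehicle-only control cultures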; conditions: S. cerevisiae CLN2oe strain, active compounds read high
Outline: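 Inhibition relative to vehicle-treated yeast is reported. Cells: strain with genetic alteration in cell-cycle control, grown with compound.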

[12] = NCI Yeast Anticancer Drug Screen. Data for the bub3 strain (AID 167); conditions: S. cerevisiae bub3 mutant strain, active compounds read high
Outline: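 Mutant yeast screening strain plus compound; vehicle-treated cultures serve as the 0% inhibition reference.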

[13] = NCI Yeast Anticancer Drug Screen. Data for the wt2 strain (AID 169); conditions: S. cerevisiae wt2 strain growth inhibition, active compounds read high
Outline: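 Inhibition of yeast growth was determined after compound treatment, normalised to controls receiving only vehicle.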

[14] = NCI Yeast Anticancer Drug Screen. Data for the sgs1 strain (AID 173);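 also: 0% = growth of vehicle-only control cultures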; conditions: S. cerevisiae sgs1 mutant, active compounds read high
Outline: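 Screen format: yeast with repair or checkpoint alterations, compound exposure, growth read relative to vehicle.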

[15] = at 5.0 µM (retest, dose inferred, filed as 0.5)
[16] = at 50.0 µM (retest, dose inferred, filed as 5.0)

Measured: growth inhibition

O=C(COC(=O)c1ccccc1)c1ccc(Br)cc1
inactive: [1]; at 1.2 µM 12% | [1]; at 3.7 µM 17% | [1]; at 11.0 µM 38% | [2]; [15] 34% | [3]; at 1.2 µM 15% | [3]; at 3.7 µM 17% | [3]; at 11.0 µM 37%
active: [1]; at 33.0 µM 99% | [1]; at 100.0 µM 98% | [2]; [16] 99% | [2]; at 50.0 µM 99.2% | [3]; at 33.0 µM 99% | [3]; at 100.0 µM 98%

O=P(NC1CCCCC1)(OCc1ccccc1)OCc1ccccc1
inactive: [4]; at 1.2 µM -1% | [4]; at 3.7 µM 4% | [4]; at 11.0 µM 16% | [4]; at 33.0 µM 26% | [4]; at 100.0 µM 26% | [5]; at 1.2 µM 0% | [5]; at 3.7 µM 3% | [5]; at 11.0 µM 0% | [5]; at 33.0 µM 3% | [5]; at 100.0 µM 7% | [6]; at 1.2 µM 2% | [6]; at 3.7 µM 4% | [6]; at 11.0 µM 10% | [6]; at 33.0 µM 9% | [6]; at 100.0 µM 7% | [7]; at 1.2 µM -1% | [7]; at 3.7 µM 0% | [7]; at 11.0 µM 4% | [7]; at 33.0 µM 4% | [7]; at 100.0 µM 7% | [8]; at 1.2 µM 3% | [8]; at 3.7 µM 5% | [8]; [15] 8% | [8]; at 11.0 µM 11% | [8]; at 33.0 µM 19% | [8]; [16] 14% | [8]; at 100.0 µM 26% | [9]; at 1.2 µM 1% | [9]; at 3.7 µM 1% | [9]; [15] 5% | [9]; at 11.0 µM 7% | [9]; at 33.0 µM 10% | [9]; [16] 4% | [9]; at 50.0 µM 23.6% | [9]; at 100.0 µM 11% | [10]; [15] 7% | [10]; [16] 7% | [10]; at 50.0 µM 42.3% | [11]; at 1.2 µM 7% | [11]; at 3.7 µM 2% | [11]; at 11.0 µM 10% | [11]; at 33.0 µM 12% | [11]; at 100.0 µM 17% | [12]; at 1.2 µM 0% | [12]; at 3.7 µM 4% | [12]; [15] 3% | [12]; at 11.0 µM 3% | [12]; at 33.0 µM 5% | [12]; [16] 2% | [12]; at 50.0 µM 7.8% | [12]; at 100.0 µM 2% | [13]; at 1.2 µM 1% | [13]; at 3.7 µM 2% | [13]; at 11.0 µM 2% | [13]; at 33.0 µM 4% | [13]; at 100.0 µM 8% | [1]; at 1.2 µM -7% | [1]; at 3.7 µM 0% | [1]; at 11.0 µM 2% | [1]; at 33.0 µM 4% | [1]; at 100.0 µM 7% | [14]; at 1.2 µM 0% | [14]; at 3.7 µM -1% | [14]; at 11.0 µM 0% | [14]; at 33.0 µM 9% | [14]; at 100.0 µM 17% | [2]; [15] 3% | [2]; [16] 3% | [2]; at 50.0 µM 34.8% | [3]; at 1.2 µM -1% | [3]; at 3.7 µM 3% | [3]; at 11.0 µM 13% | [3]; at 33.0 µM 26% | [3]; at 100.0 µM 28%
active: [8]; at 50.0 µM 73.3%

Reference: PubChem BioAssay (NCI)
